Our source for the Inhibition values is ChEMBL document CHEMBL1157539, “Thousands of chemical starting points for antimalarial lead identification” (Nature, 2010).

Structures are written as SMILES.

In this assay the test system is Plasmodium falciparum. Nature of the assay: GSK_TCMDC: Inhibition of Plasmodium falciparum Dd2 in whole red blood cells, using parasite LDH activity as an index of growth. Test compounds present at 2uM. The format is functional.
`CS(=O)(=O)c1ccc(CNCc2ccc(-c3cccc(-c4nc5cc(F)ccc5[nH]4)c3)cc2)cc1.O=C(O)C(F)(F)F` showed an Inhibition of 74%.

Regarding `Cc1cc2c(cc1C(F)(F)F)N(C(=O)Nc1cccc(C(=O)NC3CCN(Cc4ccccc4)CC3)c1)CC2`, the Inhibition was 0%.

`COc1ccc2ncc(F)c(CCN3CCC(NCc4ccc5c(c4)CCO5)CC3)c2n1.Cl` showed an Inhibition of 30%.

The molecule `COc1ccc(C2C(C(=O)Nc3ccc(C)cc3Br)c3ccccc3C(=O)N2C)cc1` (centres undefined) came in with an Inhibition of 2%.

Turning to `O=C(NC(c1ccc(Cl)cc1)c1ccc2cccnc2c1O)c1ccccc1` (centres undefined), the Inhibition came to 80%.

As for `CCOC(=O)c1ccc(NC(=O)Nc2cccc(-c3ccc(-c4nc5cc(C(F)(F)F)ccc5[nH]4)cc3)c2)cc1`, the Inhibition was found to be 99%. The result for `CN(C)CCNC(=O)c1csc(Nc2ccc(Cl)c(Cl)c2)n1` reads 100%. The result for `Cl.O=S(=O)(c1cccc(F)c1)c1ccc(Nc2ncnc3cc(Br)sc23)cc1Cl` reads 11%; that for `Clc1ccc(/N=C(/NCCCCCCCN/C(=N\c2ccc(Cl)cc2)Nc2ccc(Cl)cc2)Nc2ccc(Cl)cc2)cc1`, 99%; that for `CCCCCCOc1ccc(C(=O)NCCCC2CCN(CCCCCNC(=O)C=Cc3ccc(Cl)c(Cl)c3)CC2)cc1`, 25%.

Take `Cl.N=C(N)Nc1ccc(OCCCCCOc2ccc(NC(=N)N)cc2)cc1`: the Inhibition is on record as 100%.

Turning to `COc1ccc(CNCc2ccccc2)cc1-c1ccc(S(=O)(=O)NCCN2CCCC2)cc1.O=C(O)C(F)(F)F`, the Inhibition is given as 39%.

Molecule `OC1=C2C(=Nc3ccccc3SC2c2ccccc2)c2ccccc21` (centres undefined) returned an Inhibition of 94%. The molecule `COc1ccc2[nH]c(C)cc(=NN=Cc3ccccc3Cl)c2c1` came in with an Inhibition of 100%.
